# Assay results: ChEMBL document CHEMBL1961873, “Compounds: GSK PKIS; Assays: Nanosyn kinase panel” (2012)
# Columns and labels:
# [1] = target: T1, Aurora kinase A (Homo sapiens) (UniProt O14965); settings: at 1 µM;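 further: values are mean percent inhibition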
# T1 sequence (whole entry): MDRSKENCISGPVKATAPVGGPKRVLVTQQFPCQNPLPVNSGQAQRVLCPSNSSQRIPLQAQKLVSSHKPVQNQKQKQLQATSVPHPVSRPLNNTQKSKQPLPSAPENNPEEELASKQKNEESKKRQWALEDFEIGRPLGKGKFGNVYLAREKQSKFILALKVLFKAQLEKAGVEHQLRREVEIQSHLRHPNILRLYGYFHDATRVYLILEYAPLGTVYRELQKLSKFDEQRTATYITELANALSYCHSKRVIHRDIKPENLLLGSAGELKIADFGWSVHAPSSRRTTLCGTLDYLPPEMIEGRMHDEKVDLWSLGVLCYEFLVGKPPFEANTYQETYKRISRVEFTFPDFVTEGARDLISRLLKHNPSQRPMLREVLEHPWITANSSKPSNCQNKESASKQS
# [2] = target: Aurora kinase B (Homo sapiens) (UniProt Q96GD4); settings: at 0.1 µM
# Chain of Aurora kinase B (Homo sapiens) (Q96GD4 whole entry): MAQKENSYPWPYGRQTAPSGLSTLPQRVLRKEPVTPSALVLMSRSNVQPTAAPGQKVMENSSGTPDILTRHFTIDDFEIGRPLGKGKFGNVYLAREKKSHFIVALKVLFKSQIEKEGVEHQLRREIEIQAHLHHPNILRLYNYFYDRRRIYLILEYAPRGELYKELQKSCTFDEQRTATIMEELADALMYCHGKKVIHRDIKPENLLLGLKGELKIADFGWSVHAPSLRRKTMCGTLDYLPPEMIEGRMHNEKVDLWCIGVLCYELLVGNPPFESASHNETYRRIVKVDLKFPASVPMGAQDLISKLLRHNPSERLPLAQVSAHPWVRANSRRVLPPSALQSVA
# [3] = target: Aurora kinase B (Homo sapiens) (UniProt Q96GD4); settings: at 1 µM
# [4] = target: T2, Aurora kinase C (Homo sapiens) (UniProt Q9UQB9); settings: at 0.1 µM
# T2 sequence (whole entry): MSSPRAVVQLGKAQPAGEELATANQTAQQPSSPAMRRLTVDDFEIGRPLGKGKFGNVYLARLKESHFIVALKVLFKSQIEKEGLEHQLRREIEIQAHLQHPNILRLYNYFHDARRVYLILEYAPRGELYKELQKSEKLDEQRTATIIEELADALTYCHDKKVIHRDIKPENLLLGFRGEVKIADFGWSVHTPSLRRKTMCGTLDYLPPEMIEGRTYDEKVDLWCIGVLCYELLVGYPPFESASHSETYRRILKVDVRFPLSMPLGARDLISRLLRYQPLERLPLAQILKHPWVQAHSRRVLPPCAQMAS
# [5] = target: T2, Aurora kinase C (Homo sapiens); settings: at 1 µM
# [6] = target: Serine/threonine-protein kinase 10 (Homo sapiens) (UniProt O94804); settings: at 0.1 µM
# Chain of Serine/threonine-protein kinase 10 (Homo sapiens) (O94804 whole entry, looked up): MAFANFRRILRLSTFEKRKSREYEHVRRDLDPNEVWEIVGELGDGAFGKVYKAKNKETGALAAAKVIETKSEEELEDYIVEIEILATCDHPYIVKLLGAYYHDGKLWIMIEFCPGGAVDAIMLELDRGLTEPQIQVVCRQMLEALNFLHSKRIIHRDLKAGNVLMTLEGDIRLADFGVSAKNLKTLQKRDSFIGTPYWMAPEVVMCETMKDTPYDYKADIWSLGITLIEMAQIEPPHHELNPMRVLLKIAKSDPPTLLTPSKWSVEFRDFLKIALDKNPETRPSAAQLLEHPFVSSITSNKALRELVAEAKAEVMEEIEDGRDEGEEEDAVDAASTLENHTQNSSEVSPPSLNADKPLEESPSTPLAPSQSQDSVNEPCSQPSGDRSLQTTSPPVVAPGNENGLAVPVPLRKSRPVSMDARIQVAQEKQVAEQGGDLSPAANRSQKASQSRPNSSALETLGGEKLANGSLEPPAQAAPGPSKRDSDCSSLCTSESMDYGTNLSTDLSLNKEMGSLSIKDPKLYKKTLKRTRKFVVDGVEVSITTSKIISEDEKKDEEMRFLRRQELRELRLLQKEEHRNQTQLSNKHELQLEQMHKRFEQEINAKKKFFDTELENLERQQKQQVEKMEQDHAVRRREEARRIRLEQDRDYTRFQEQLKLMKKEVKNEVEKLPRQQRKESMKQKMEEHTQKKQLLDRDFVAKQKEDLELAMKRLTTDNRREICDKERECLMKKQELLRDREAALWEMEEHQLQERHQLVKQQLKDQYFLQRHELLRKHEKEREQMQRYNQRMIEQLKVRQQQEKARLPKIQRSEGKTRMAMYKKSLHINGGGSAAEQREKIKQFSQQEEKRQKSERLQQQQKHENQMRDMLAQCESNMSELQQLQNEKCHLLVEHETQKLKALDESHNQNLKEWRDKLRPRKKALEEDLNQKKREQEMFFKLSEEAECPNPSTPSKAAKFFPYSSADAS
# [7] = target: Serine/threonine-protein kinase 10 (Homo sapiens) (UniProt O94804); settings: at 1 µM
# [8] = target: T3, Mitogen-activated protein kinase kinase kinase kinase 2 (Homo sapiens) (UniProt Q12851); settings: at 0.1 µM
# T3 sequence (whole entry): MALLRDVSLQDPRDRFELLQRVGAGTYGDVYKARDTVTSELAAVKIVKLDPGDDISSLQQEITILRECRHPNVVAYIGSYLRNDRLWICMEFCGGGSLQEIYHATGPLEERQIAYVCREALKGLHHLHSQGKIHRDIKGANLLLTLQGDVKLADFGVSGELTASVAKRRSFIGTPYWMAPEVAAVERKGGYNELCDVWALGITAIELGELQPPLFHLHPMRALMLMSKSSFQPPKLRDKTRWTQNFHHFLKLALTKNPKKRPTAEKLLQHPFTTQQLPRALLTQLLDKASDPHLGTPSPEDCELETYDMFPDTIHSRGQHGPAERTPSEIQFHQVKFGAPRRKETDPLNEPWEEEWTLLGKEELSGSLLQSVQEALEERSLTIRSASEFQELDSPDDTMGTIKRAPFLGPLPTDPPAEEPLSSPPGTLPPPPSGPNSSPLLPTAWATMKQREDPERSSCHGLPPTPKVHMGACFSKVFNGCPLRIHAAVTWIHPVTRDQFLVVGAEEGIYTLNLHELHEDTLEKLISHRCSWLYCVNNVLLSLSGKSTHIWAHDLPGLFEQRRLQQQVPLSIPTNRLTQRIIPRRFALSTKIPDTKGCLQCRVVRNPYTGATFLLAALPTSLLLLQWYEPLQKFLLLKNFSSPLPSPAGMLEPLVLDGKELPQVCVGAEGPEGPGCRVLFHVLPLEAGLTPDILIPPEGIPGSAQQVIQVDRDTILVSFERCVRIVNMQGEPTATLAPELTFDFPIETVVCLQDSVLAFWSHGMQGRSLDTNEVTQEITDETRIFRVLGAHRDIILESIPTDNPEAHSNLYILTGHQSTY
# [9] = target: T3, Mitogen-activated protein kinase kinase kinase kinase 2 (Homo sapiens); settings: at 1 µM
# [10] = target: Mitogen-activated protein kinase kinase kinase kinase 4 (Homo sapiens) (UniProt O95819); settings: at 0.1 µM
# Chain of Mitogen-activated protein kinase kinase kinase kinase 4 (Homo sapiens) (O95819 2-1239 limits assumed): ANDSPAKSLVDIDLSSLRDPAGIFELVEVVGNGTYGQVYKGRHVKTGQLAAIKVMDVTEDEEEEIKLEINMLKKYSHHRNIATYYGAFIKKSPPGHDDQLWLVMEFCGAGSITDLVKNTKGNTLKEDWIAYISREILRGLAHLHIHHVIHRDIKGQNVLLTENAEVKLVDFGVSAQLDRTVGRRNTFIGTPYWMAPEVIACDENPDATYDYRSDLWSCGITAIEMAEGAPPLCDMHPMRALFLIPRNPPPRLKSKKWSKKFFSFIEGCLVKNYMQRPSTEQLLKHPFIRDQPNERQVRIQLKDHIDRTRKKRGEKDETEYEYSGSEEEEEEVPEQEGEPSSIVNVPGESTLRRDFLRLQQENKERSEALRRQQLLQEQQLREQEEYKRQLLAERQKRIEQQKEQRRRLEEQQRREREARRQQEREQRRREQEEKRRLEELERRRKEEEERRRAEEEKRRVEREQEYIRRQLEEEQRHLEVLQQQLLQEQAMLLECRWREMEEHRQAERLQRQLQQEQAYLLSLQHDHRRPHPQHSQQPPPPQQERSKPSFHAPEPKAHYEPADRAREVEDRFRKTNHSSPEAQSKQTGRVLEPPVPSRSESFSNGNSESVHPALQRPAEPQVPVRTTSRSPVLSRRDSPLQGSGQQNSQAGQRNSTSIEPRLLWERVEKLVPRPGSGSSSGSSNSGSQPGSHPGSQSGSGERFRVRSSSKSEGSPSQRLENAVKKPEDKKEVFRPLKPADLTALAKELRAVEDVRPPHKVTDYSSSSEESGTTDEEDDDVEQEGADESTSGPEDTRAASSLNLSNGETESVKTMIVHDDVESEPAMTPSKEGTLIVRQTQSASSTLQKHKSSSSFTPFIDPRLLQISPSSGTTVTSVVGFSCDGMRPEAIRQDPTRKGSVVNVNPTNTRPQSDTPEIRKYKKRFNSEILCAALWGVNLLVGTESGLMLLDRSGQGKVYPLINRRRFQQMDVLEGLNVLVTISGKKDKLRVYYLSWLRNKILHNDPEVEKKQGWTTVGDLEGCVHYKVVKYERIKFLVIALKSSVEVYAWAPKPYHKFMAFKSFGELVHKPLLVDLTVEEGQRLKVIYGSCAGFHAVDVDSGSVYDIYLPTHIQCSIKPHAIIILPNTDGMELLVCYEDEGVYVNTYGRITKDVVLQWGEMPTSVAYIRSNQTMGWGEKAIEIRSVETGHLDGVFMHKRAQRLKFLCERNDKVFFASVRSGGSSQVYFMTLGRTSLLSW
# [11] = target: Mitogen-activated protein kinase kinase kinase kinase 4 (Homo sapiens) (UniProt O95819); settings: at 1 µM
# [12] = target: Dual specificity mitogen-activated protein kinase kinase 1 (Homo sapiens) (UniProt Q02750); settings: at 0.1 µM
# Chain of Dual specificity mitogen-activated protein kinase kinase 1 (Homo sapiens) (Q02750 whole entry): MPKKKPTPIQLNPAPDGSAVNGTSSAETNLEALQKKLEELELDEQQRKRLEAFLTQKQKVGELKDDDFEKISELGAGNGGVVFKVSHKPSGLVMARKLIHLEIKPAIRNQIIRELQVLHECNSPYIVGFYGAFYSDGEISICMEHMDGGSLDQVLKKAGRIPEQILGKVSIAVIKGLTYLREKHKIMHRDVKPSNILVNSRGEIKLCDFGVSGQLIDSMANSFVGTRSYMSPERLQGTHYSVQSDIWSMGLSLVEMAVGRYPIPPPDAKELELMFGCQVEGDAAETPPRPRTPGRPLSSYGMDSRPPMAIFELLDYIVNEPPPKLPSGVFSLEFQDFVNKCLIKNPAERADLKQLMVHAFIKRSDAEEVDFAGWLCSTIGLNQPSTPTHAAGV
# [13] = target: Dual specificity mitogen-activated protein kinase kinase 1 (Homo sapiens) (UniProt Q02750); settings: at 1 µM
# [14] = target: Misshapen-like kinase 1 (Homo sapiens) (UniProt Q8N4C8); settings: at 0.1 µM
# Chain of Misshapen-like kinase 1 (Homo sapiens) (Q8N4C8 whole entry, looked up): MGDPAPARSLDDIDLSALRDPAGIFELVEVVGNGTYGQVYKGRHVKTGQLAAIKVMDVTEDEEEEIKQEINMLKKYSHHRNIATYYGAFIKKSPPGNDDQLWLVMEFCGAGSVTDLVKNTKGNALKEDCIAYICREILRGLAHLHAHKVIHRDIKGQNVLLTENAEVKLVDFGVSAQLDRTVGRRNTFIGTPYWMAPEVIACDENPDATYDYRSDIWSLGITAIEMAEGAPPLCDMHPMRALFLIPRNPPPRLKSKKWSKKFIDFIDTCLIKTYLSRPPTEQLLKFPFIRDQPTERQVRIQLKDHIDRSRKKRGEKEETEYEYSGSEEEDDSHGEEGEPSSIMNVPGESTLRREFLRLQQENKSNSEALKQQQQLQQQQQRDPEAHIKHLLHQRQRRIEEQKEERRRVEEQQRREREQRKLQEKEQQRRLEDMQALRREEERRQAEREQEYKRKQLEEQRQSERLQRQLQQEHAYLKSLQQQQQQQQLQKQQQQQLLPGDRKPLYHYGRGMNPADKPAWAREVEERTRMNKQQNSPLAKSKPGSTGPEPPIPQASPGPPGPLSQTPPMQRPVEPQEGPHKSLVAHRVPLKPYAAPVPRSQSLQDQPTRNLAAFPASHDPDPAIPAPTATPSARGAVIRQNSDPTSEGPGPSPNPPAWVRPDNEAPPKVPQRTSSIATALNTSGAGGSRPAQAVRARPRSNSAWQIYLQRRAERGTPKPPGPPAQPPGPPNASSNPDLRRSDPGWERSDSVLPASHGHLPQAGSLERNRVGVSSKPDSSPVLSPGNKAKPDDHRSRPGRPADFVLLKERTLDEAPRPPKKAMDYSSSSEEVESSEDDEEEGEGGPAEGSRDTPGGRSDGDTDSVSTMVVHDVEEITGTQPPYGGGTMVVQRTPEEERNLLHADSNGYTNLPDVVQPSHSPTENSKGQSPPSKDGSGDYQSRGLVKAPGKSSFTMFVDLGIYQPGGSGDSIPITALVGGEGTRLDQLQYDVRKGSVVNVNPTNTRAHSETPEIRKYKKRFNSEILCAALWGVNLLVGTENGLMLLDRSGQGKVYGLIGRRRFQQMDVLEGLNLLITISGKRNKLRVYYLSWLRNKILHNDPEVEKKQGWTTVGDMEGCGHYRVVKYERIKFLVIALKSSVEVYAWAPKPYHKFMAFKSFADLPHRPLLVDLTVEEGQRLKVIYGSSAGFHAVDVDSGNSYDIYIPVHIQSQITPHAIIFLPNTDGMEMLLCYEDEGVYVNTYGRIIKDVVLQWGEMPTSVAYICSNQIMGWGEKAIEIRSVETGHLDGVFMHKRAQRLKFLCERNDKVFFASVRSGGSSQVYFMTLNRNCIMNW
# [15] = target: Misshapen-like kinase 1 (Homo sapiens) (UniProt Q8N4C8); settings: at 1 µM
# [16] = target: T4, Serine/threonine-protein kinase 4 (Homo sapiens) (UniProt Q13043); settings: at 0.1 µM
# T4 sequence (whole entry): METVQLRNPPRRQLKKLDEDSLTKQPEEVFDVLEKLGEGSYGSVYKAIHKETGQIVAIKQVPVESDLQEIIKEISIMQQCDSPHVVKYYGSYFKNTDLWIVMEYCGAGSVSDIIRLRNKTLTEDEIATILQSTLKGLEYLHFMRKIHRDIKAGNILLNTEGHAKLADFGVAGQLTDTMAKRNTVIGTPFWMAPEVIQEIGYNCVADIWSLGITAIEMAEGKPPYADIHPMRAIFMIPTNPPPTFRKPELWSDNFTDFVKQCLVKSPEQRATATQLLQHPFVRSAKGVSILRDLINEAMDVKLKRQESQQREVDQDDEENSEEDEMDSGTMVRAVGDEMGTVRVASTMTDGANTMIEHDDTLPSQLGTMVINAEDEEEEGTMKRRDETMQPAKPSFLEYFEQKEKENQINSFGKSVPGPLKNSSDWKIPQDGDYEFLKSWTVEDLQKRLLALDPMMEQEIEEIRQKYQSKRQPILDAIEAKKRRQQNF
# [17] = target: T4, Serine/threonine-protein kinase 4 (Homo sapiens); settings: at 1 µM
# [18] = target: T5, Serine/threonine-protein kinase 3 (Homo sapiens) (UniProt Q13188); settings: at 0.1 µM
# T5 sequence (whole entry): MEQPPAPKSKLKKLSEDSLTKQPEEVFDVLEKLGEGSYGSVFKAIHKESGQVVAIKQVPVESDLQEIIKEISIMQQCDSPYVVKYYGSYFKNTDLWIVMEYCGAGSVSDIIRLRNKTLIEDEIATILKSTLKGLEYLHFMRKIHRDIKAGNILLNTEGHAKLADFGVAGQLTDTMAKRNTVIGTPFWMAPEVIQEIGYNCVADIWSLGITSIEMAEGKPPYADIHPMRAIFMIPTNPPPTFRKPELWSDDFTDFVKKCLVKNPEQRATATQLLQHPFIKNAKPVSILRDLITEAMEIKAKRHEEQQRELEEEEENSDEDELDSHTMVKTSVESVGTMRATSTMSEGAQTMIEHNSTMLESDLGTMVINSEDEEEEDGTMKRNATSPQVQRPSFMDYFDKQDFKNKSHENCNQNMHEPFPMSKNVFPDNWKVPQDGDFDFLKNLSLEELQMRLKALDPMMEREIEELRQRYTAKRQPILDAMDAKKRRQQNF
# [19] = target: T5, Serine/threonine-protein kinase 3 (Homo sapiens); settings: at 1 µM
# [20] = target: Serine/threonine-protein kinase 26 (Homo sapiens) (UniProt Q9P289); settings: at 0.1 µM
# Chain of Serine/threonine-protein kinase 26 (Homo sapiens) (Q9P289 2-416 limits assumed): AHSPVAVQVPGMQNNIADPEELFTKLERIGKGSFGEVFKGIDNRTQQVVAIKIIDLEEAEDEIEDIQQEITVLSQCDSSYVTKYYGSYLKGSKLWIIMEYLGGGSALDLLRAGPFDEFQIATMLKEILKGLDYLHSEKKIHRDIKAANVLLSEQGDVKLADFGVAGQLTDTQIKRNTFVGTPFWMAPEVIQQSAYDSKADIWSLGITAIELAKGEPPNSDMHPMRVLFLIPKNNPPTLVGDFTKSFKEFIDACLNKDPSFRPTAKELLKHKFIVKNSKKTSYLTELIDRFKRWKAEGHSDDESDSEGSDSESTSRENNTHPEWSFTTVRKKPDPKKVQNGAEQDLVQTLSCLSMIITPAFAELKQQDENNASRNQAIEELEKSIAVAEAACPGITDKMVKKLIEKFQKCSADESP
Compound,inhibition [1],inhibition [2],inhibition [3],inhibition [4],inhibition [5],inhibition [6],inhibition [7],inhibition [8],inhibition [9],inhibition [10],inhibition [11],inhibition [12],inhibition [13],inhibition [14],inhibition [15],inhibition [16],inhibition [17],inhibition [18],inhibition [19],inhibition [20]
O=C(O[C@H]1CN[C@H](C#Cc2cc3ncnc(Nc4ccc(Cc5ccccc5)cc4)c3s2)C1)N1CCOCC1,1.29%,1.27%,2.04%,-0.18%,5.53%,3.08%,7.29%,0.39%,0.86%,-0.42%,-0.81%,1.32%,1.73%,3.34%,1.04%,1.14%,3.13%,3.94%,3.64%,-0.29%
Cc1ccc2c(-c3ccnc(Nc4ccccc4)n3)c(-c3ccc(F)cc3)nn2n1,16.4%,-4.16%,12.9%,2.67%,25.2%,7.71%,22.8%,0.67%,3.98%,12.3%,62.1%,4.55%,10.8%,9.04%,50.7%,6.19%,5.86%,8.21%,5.67%,-1.05%
NS(=O)(=O)c1ccc(N/N=C2\C(=O)Nc3ccc4ncccc4c32)cc1,91.8%,20%,67.9%,15.8%,91.9%,4.44%,13.1%,11.7%,49.8%,44.4%,82.4%,14.3%,61.1%,34.1%,76.2%,84.6%,89.5%,80.3%,88.3%,43.6%
COc1cc2ncn(-c3cc(OCc4ccccc4C(F)(F)F)c(C(=O)N(C)C)s3)c2cc1OC,9.82%,5.54%,31.1%,3.22%,46.2%,12.9%,55.8%,0.57%,2.23%,0.42%,2.4%,0.8%,1.58%,1.7%,2.67%,-0.01%,3.43%,1.15%,4.03%,0%
COc1cccc(-c2c[nH]c3c(N/N=C/c4ccncc4)ncnc23)c1,37.7%,9.33%,55.4%,13.2%,90.2%,8.9%,35.4%,3.34%,11.9%,26%,74.5%,1.76%,6.21%,17.5%,61.9%,5.59%,15.2%,4.97%,13.2%,2.3%
COc1ccc2[nH]c3c4[nH]c5ccc(OC)cc5c4c4c(c3c2c1)C(=O)NC4=O,68.8%,20.7%,66.9%,12.4%,86.8%,9.72%,40.2%,2.06%,12.1%,84.6%,88.4%,4.86%,7.06%,81.3%,84.8%,13%,42%,14.2%,42.4%,4.27%
COc1ccc2c(-c3ccnc(Nc4cccc(OC(F)(F)F)c4)n3)cnn2n1,33.9%,5.14%,28.8%,2.02%,56.9%,4.75%,10.6%,0.05%,5.46%,4.63%,11.5%,6.37%,6.2%,5.92%,10.5%,8.73%,9.62%,9.08%,9.55%,-1.2%
COc1cc2c(cc1Nc1nc(Nc3ccsc3C(N)=O)c3cc[nH]c3n1)N(C(=O)CN(C)C)CCC2(C)C,13.2%,6.17%,11.7%,4.7%,13.7%,6.3%,17.3%,4.1%,22.6%,12.1%,14.8%,6.86%,12.3%,11.4%,15.3%,15.6%,47.7%,12.3%,22.1%,3.1%
CNC(=O)c1cncc(/C=C/c2ccccc2Cl)c1,12%,2.57%,7.3%,5.27%,-3.84%,3.92%,8.22%,1.8%,2.04%,2.52%,15.2%,-0.39%,2.24%,2.28%,15.4%,4.63%,7.5%,5.87%,7.94%,1.78%
COc1ccc(-c2oc3ncnc(N)c3c2-c2ccc(NC(=O)Nc3cc(C(F)(F)F)ccc3F)cc2)cc1,49.5%,8.53%,46.2%,3.56%,76.2%,49.5%,91.3%,8.42%,47.2%,5.29%,10.1%,6.74%,7.26%,6.56%,6.71%,12.5%,19.3%,12.7%,18.3%,0.51%
CC(C)COC(=O)c1ccc2c(c1)/C(=C/Nc1ccc(S(N)(=O)=O)cc1)C(=O)N2,61%,6.97%,48%,4.05%,82.9%,-1.08%,12.6%,2.95%,14.3%,14.5%,65.3%,3.79%,33.7%,10.3%,53.8%,46.2%,81.5%,34%,77.9%,-0.24%
COc1cc(/C=N/Nc2ncnc3[nH]ncc23)ccc1O,55.1%,9.45%,42.1%,6.8%,66%,5.88%,19.5%,1.7%,9.66%,7.81%,38.5%,3.54%,3.75%,6.75%,25.1%,6.37%,19.5%,5.9%,15.1%,-1.06%
CCn1c(-c2nonc2N)nc2cnc(Oc3cccc(NC(=O)c4ccc(N(C)C)cc4)c3)cc21,79.2%,3.58%,18.1%,1.17%,43.7%,2.62%,5.59%,-0.28%,3.56%,3.32%,29.4%,1.11%,2.61%,3.19%,28.2%,-0.06%,1.47%,0.98%,2.32%,-1.48%
FC(F)(F)c1cccc(-c2nn3ncccc3c2-c2ccnc(Nc3ccc4c(c3)OCCO4)n2)c1,24.7%,4.28%,12.4%,1.81%,19.9%,3.84%,19.8%,1.35%,12.2%,7.12%,58.1%,2.31%,4.08%,9.69%,55.8%,4.33%,6.24%,5.41%,4.99%,-0.12%
